# 12-LOX inh = Primary qHTS assay for inhibitors of human arachidonate 12S-lipoxygenase (ALOX12): Round 2; Polyunsaturated fatty acid lipoxygenase ALOX12 (Homo sapiens), P18054; hit rate 1.1% among 580,000; purified 12hLO, xylenol orange hydroperoxide absorbance; Potency, µM (titrated, usually from 108 µM), for inactives: top-dose activity change, negative = inhibition, actives largely listed as inhibitors; AID 1671190, 2021; further: on the % scale 0 is the no-effect control and ±100 the full control effect
#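 Purified human 12hLO at 150 nM in 25 mM Hepes, 0.01% Triton X-100, pH 7.0, preincubated 15 min at room temperature with compound. Reaction started with 40 uM arachidonic acid, 30 min at room temperature. Hydroperoxide measured by Fe-xylenol orange, 573/405 nm absorbance ratio.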
# HP1b binding inh = HTS for Inhibitors of HP1-beta Chromodomain Interactions with Methylated Histone Tails; Chromobox protein homolog 1 (Homo sapiens), P83916; AlphaScreen HP1-beta / biotin-H3K9me3 peptide binding; Potency, µM (titrated, usually from 114 µM), for the others: at the top dose activity change, negative = inhibition, hits mostly inhibitors; hit rate 0.56% among 390,000; AID 540317, 2011; further: nearly all actives have a fitted effect of over 70% in size
#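 AlphaScreen: HP1-beta (50 nM) preformed 30 min with biotin-H3(1-18)K9me3 peptide (50 nM) in PBS pH 7.4, 0.01% Tween-20. Compound added for 30 min at RT, then streptavidin donor/nickel chelate acceptor beads (10 ug/mL) for 30 min.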
# JMJD2A Tudor = qHTS Assay for Inhibitors of JMJD2A-Tudor Domain; AlphaScreen JMJD2A-Tudor / H3K4me3 peptide binding; Potency, µM (doses to about 114 µM), inactives show at the highest dose activity change, negative = inhibition, most hits filed as inhibitors; hit rate 4.4% among 390,000; AID 504339, 2011; further: on the % scale 0 is the no-effect control and ±100 the full control effect; nearly all actives have a fitted effect of over 50% in size
# PLK1 PBD block = qHTS for Inhibitors of PLK1-PDB (polo-like kinase 1 - polo-box domain): Primary Screen; Serine/threonine-protein kinase PLK1 (Homo sapiens), P53350; Plk1 PBD binding of FITC phosphopeptide, fluorescence polarization; Potency, µM, for the others: max response, negative = inhibition, usual class: inhibitors; hit rate 2.8% among 360,000; further: series mostly up to about 57 µM; on the % scale 0 is the no-effect control and ±100 the full control effect; nearly all actives have a fitted effect of over 65% in size
# Target sequence (P53350 whole entry, looked up, the tested form may be a part): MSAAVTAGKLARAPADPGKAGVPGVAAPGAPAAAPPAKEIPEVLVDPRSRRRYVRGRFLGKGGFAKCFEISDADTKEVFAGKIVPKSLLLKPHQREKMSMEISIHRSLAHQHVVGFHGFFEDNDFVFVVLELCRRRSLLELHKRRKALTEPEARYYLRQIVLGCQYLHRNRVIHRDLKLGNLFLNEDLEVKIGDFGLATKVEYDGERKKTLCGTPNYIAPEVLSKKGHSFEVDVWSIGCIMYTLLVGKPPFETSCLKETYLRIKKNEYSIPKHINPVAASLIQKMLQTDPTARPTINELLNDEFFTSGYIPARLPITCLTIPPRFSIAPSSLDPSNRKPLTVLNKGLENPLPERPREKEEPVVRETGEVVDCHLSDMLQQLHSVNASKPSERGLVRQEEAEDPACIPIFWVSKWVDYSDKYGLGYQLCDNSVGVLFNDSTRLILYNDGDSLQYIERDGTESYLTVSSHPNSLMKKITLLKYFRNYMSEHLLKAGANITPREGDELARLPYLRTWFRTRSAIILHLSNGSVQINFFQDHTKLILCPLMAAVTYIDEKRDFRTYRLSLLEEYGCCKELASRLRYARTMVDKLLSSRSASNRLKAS
# G9a block = qHTS Assay for Inhibitors of Histone Lysine Methyltransferase G9a; Histone-lysine N-methyltransferase EHMT2 (Homo sapiens), Q96KQ7; G9a H3K9 monomethylation, AlphaScreen, 2 h; Potency, µM (highest dose often 102 µM), without a hit: at the top dose activity, negative = inhibition, hits mostly inhibitors; hit rate 8.8% among 350,000; AID 504332, 2011; further: on the % scale 0 is the no-effect control and ±100 the full control effect; nearly all actives have a fitted effect of over 75% in size
#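 Compounds were preincubated with 20 nM G9a for 15 min, after which biotinylated H3K9 peptide (500 nM) and SAM (20 uM) started a 2 h room-temperature reaction. Monomethylated product was quantified by antibody-based AlphaScreen chemiluminescence.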
# BAZ2B inh = qHTS Assay for Inhibitors of BAZ2B | Bromodomain adjacent to zinc finger domain protein 2B (Homo sapiens), Q9UIF8 | AID 504333, 2011 | hit rate 4.4% among 360,000 | AlphaScreen BAZ2B-H3K14Ac peptide displacement | Potency, µM (highest dose often 114 µM), without a hit: at the highest dose activity change, negative = inhibition, usual class: inhibitors; further: on the % scale 0 is the no-effect control and ±100 the full control effect; nearly all actives have a fitted effect of over 60% in size
#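 Inhibition is scored as reduced AlphaScreen emission. The BAZ2B/b-H3(5-23)K14Ac complex (50 nM each) in PBS pH 7.4, 0.01% Tween-20 meets compound (up to 110 uM) for 30 min at RT before bead addition.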
# An asterisk follows results filed as active; ? = inconclusive; nt = no result shown; [ ] = another dose, or the depositor's remark. Shown are actives, neighbours in structure and some others; about 9% of the full set was active somewhere. The call rests on the fitted dose curve; in most records, active means well fitted curve in the direction sought with a large enough effect; inconclusive means small, poorly fitted or top-dose-only effect, or another doubt; inactive means no such curve, though single readings can be large; an effect the other way counts as inactive or inconclusive. Potency means the concentration at half of the fitted maximal effect.
SMILES,12-LOX inh,HP1b binding inh,JMJD2A Tudor,PLK1 PBD block,G9a block,BAZ2B inh
O=C(NCCN1CCOCC1)c1ccc(Cl)c(S(=O)(=O)N2CCCC2)c1,-5.8%,31.1%,-9.0%,-13.4%,nt,3.8%
C=CCOc1cccc(C2C(C(=O)c3ccc(C)o3)=C(O)C(=O)N2Cc2ccncc2)c1 (configuration not stated),?,-3.6%,1.5%[11.4 µM],?,?,-3.7%
COc1ccccc1NC(=O)CSc1nc(=O)n2cc(C)ccc2n1,4.9%,24.5%,0.0%,-0.6%,-26.7%,-0.9%
O=C(CSc1nnc(COc2ccc(Cl)cc2)o1)Nc1ccc(N2CCOCC2)cc1,-2.7%,15.4%,-6.2%,-2.7%,31.6µM*,4.0%
CC1CCCCN1S(=O)(=O)c1ccc(C(=O)N(CCCN(C)C)c2nc3ccc(Br)cc3s2)cc1 (configuration not stated),434.8%,-17.1%,44.7µM*,-4.2%,nt,?
CC(C(=O)N1CCCCC1)N(C)CC(=O)Nc1ccc(Cl)cc1 (configuration not stated),-19.1%,4.2%,?,11.9µM*,?,-11.7%
COc1cccc(NC(=O)CN(C)C(C)C(=O)NC(C)c2ccc(Cl)cc2Cl)c1 (configuration not stated),-26.9%,39.9%,-13.8%,-0.2%,28.2µM*,-2.0%
Fc1ccc(-c2csc3ncnc(Nc4ccc(N5CCOCC5)cc4)c23)cc1,21.2%,-24.3%,?,-11.2%,31.9%[0.501 µM],39.8µM*
COc1ccc(OCC(=O)NCC(c2ccc(Cl)cc2)N2CCCCC2)cc1 (configuration not stated),-22.4%,23.3%,-10.6%,nt,-4.3%[59 µM],-24.2%
N=C(N)SCc1nc2ccccn2c1Br,2.3%,12.0%,-10.9%,-4.6%,-5.0%[59 µM],-4.6%
COc1ccc(NC(=O)CCN2C(=O)[C@@H]3[C@H](C2=O)[C@H]2C=C[C@@H]3C2)cc1,10.3%,14.5%,-9.6%[11.4 µM],26.7µM*,-3.0%,4.6%
Cc1cc(Br)ccc1NC(=O)CNC(=O)CN1C(=O)NC2(CCCCCC2)C1=O,18.0%,0.5%,-6.7%,-2.4%,-12.4%[59 µM],-4.9%
Cn1cccc1/C=N/NC(=O)c1ccccn1,-8.6%,-7.7%,?,23.8µM*,3.16µM*,35.5µM*
CN(Cc1nc2ccccc2n1C)S(=O)(=O)c1ccc(Cl)cc1,0.0%,-6.7%,-20.5%[11.4 µM],13.4µM*,1.6%[12.7 µM],6.3%
CCOc1cc2c(cc1OCC)C(C(=O)O)C(c1cc(Br)c(O)c(OC)c1)N(C)C2=O (configuration not stated),0.0%,32.5%,1.3%,-7.1%,?,-3.2%[57.1 µM]
COCCCNC(=S)N/N=C/c1ccc2ccccc2c1,0.0%,13.5%,-32.7%,-9.6%,50.1µM*,?
CC(CCc1ccccc1)NC(=O)CN1CCN(Cc2ccccc2)C1=O (configuration not stated),18.8%,20.1%,-7.0%,-7.8%,9.4%,3.8%
Cc1cccc(C(=O)Nc2cccnc2Cl)c1,3.3%,26.9%,?,8.44µM*,nt,-0.1%
CCCCNC(=O)C[C@@H]1C[C@@]2(C(=O)OC)CCCCC=C2N(CCc2ccc(OC)c(OC)c2)C1=O,-2.4%,nt,nt,-15.6%,nt,nt
CCOC(=O)c1ccccc1NC(=O)c1ccccc1SC,?,61.0%,72.4%,-10.4%,?,29.3%
Cc1cc(NC(=O)c2ccc3[nH]c(C)c(C)c3c2)ccn1,0.0%,13.5%,-17.1%,2.7%,?,50.1µM*
CCN(CC)C(=O)[C@H]1C[C@H](CC(=O)NCCc2ccccn2)C(=O)N2CCc3c([nH]c4cc(-c5ccco5)ccc34)[C@]12C,?,-5.9%,?,-9.8%,nt,nt
COCCCn1c(=O)/c(=C\c2ccccc2OC(F)F)s/c1=C(/C#N)C(=O)NC(C)C,?,6.2%,-18.4%,-17.7%,11.7%[59 µM],-8.9%
NC(=O)c1cccc(NC(=O)c2cccc(CN3CCNC(=O)C3)c2)c1,30.8%,nt,nt,nt,nt,nt
CC(NC(=O)CCl)c1ccc(Cl)c(Cl)c1 (configuration not stated),0.0%,19.3%,-4.8%,-15.6%,-47.2%[59 µM],0.7%
SMILES,12-LOX inh,HP1b binding inh,JMJD2A Tudor,PLK1 PBD block,G9a block,BAZ2B inh
Nc1ccc(C(=O)N/N=C/c2cn(Cc3ccccc3)c3ccccc23)cc1,nt,-12.8%,?,-6.4%,-13.3%,?
CS(=O)(=O)C1=NSC2=NC(=O)/C(=C\c3cccn3-c3ccc(Cl)cc3)C(=N)N21,?,?,44.7µM*,21.2µM*,44.7µM*,39.8µM*
Oc1ccc(NC(=S)Nc2ccc(F)cc2)cc1,?,45.2%,-7.3%,-3.0%,6.0%[59 µM],-18.0%
COc1ccc(Oc2nnc(C)c3ccccc23)cc1,1.4%,60.5%,4.6%,-4.7%,12.5%[59 µM],6.3%
O=C(O)C1CCC(=O)N(C2CCCCC2)C1c1ccccc1Cl (configuration not stated),1.5%,37.2%,-15.8%,-7.2%,-1.3%,0.1%
COc1cccc(OCCNc2cc(N3CCCCC3)ccc2[N+](=O)[O-])c1,0.0%,-29.5%,?,-11.2%,nt,?
CCC(=O)Nc1nc2ccc(NC(=O)COc3ccccc3)cc2s1,nt,36.3%,-0.8%,1.7%,79.4µM*,-17.3%
CC(C)Oc1ccc(-c2cc(C(=O)NCCN3CCOCC3)c3ccccc3n2)cc1,0.0%,27.2%,13.0%,?,-8.1%[0.501 µM],?
CCn1c(Cl)c(C=O)s/c1=N\S(=O)(=O)c1ccccc1,0.0%,-5.1%,-24.3%[11.4 µM],11.9µM*,44.7µM*,16.6%

# Screens from PubChem BioAssay.
